Screening results: PubChem, several laboratories
In the library only some 3.5% were active in any assay of this set; here they are far more common.
Platelet DG rel = platelet dense granule release activity; human platelet-rich plasma, SFLLRN dense granule ATP release, luminescence; inhibition, %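 (compounds screened at 7.5 µM in platelet-rich plasma)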; 0.22% of 300,000 active; AID 1663;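 active = mean replicate score, as percent of positive control, at or above 50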
HSP90 refold inh = HSP90 refolding inhibition in rabbit reticulocyte lysate; luciferase refolding luminescence, 3 h; inhibition, % at 5.6 µM; 0.91% of 290,000 active; AID 1789;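 active = inhibition above the screen-wide mean plus 3 SD, computed separately per campaign, cut at about 16% in these data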;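 also: inhibitors lower the luminescence because luciferase stays unfolded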
TWEAK Fn14 block = inhibitors of TWEAK-Fn14 interaction signaling; TWEAK-stimulated Fn14 reporter cells, luciferase luminescence, 8 h; inhibition, % at 10 µM; 2% of 360,000 active; AID 1159606; in the data active = inhibition above about 50%
TROY signal inh = TROY signaling inhibition. Q293 LMP1-TROYcd NF-kB luciferase reporter, 4 h. inhibition, % at 10 µM. 0.98% of 360,000 active;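 active = compounds whose plate-normalised and pattern-corrected inhibition of the luciferase reporter signal at the single screening dose is 50% or more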
TRAIL sens C8 = caspase-8 TRAIL sensitization. inhibition (viability loss, TRAIL sensitization), % at 10 µM. 1% of 360,000 active. AID 624354. NB7+C8 cells + TRAIL, ATPlite viability luminescence;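 active = compounds causing at least 50% loss of cell viability in the single-dose screen, relative to plate controls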
PPC-1+TRAIL kill = PPC-1 cancer cell killing with TRAIL present. PPC-1 cells + TRAIL, ATPLite viability luminescence. cell killing (% activity), % at 4 µM or 5 µM. 0.41% of 220,000 active;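 active = cell killing above 50% in the first pass at 4 µM, then a duplicate retest at 5 µM averaging 50% or more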
Of the large screens only hits and unclear results are named; the others gave an inactive call.

CCO[C@H]1OC(C(=O)NCc2nc3ccccc3[nH]2)=C[C@@H](c2cn(C(C)=O)c3ccccc23)[C@@H]1CCCO	none (no result: HSP90 refold inh, PPC-1+TRAIL kill)
C[C@@H]1CCCCO[C@@H](CN(C)C(=O)c2ccccc2)[C@@H](C)CN([C@H](C)CO)C(=O)c2cc(N(C)C)ccc2O1	none (no result: Platelet DG rel, HSP90 refold inh, PPC-1+TRAIL kill)
CC1(/[N+]([O-])=C\c2ccccc2F)CCCCC1=O (stereo not given)	none
Cc1ccc(NC(=O)c2noc3c2CCC3)cc1C	TWEAK Fn14 block 56.2
O=C(Nc1ccc(/C=C/c2nc3ccccc3o2)cc1)c1c(F)cccc1F	TROY signal inh 59
COc1ccc(Nc2ncc(C(=O)N3CCN(Cc4ccccc4)CC3)c3ccccc23)cc1	TWEAK Fn14 block 96
CN=c1scc(C)n1/N=C/c1ccc(O)cc1	TROY signal inh 59 (no result: Platelet DG rel)
CN=c1scc(-c2ccco2)n1/N=C/c1ccc(O)c(O)c1	HSP90 refold inh 17
CCN1/C(=C/c2ccc3cc(C)ccc3[n+]2CC)Sc2ccc3sccc3c21	TRAIL sens C8 94.3 (no result: HSP90 refold inh, PPC-1+TRAIL kill)
CC(C)CCn1c2ccccc2c2cc(CC(N)=O)ccc21	none
Cc1onc(-c2c(Cl)cccc2Cl)c1C(=O)ONC(=O)c1ccccc1	TRAIL sens C8 52
CCNC(=O)C1(C)CCN1CCS(=O)(=O)c1ccc(C)cc1 (stereo not given)	none (no result: Platelet DG rel, HSP90 refold inh, PPC-1+TRAIL kill)
Cc1cc(C)c2c(N)c(C(=O)c3ccc(Cl)cc3Cl)sc2n1	TWEAK Fn14 block 52
C=CCSc1nc2ccccc2n1C(=O)/C=C/c1cc(OC)c(OC)c(OC)c1	TWEAK Fn14 block 56.7
Cc1ccccc1CNC(=O)C(=O)NCCC1CCCCN1S(=O)(=O)c1ccccc1 (stereo not given)	none (no result: HSP90 refold inh, PPC-1+TRAIL kill)
CC1CCCCC1NC(=O)c1c(O)nc2ccccn2c1=O (stereo not given)	none (no result: HSP90 refold inh, PPC-1+TRAIL kill)
O=[N+]([O-])C1C(c2ccccc2)C12c1ccccc1-c1ccccc12 (stereo not given)	TWEAK Fn14 block 57.1 (no result: Platelet DG rel, HSP90 refold inh, PPC-1+TRAIL kill)
CC(C)=CC(O)C/C(C)=C/COc1ccc2ccc(=O)oc2c1 (stereo not given)	TWEAK Fn14 block 83.5 (no result: HSP90 refold inh)
CN(C)c1ccc(C=c2c3cc([N+](=O)[O-])ccc3n3c2cc(-c2ccccc2)[n+]3C)cc1	TWEAK Fn14 block 75.9, TRAIL sens C8 75.8 (no result: Platelet DG rel, HSP90 refold inh, PPC-1+TRAIL kill)
CC(C)c1cc(Cn2c3ccccc3c(=O)n2C(C)CBr)on1 (stereo not given)	none (no result: Platelet DG rel, HSP90 refold inh, PPC-1+TRAIL kill)
Nn1cnnc1N/N=C/c1cc(Br)cc(Br)c1O	HSP90 refold inh 68
Cc1csc2ncnc(N3CCN(C(=S)Nc4ccc(C(F)(F)F)cc4)CC3)c12	TWEAK Fn14 block 51
C=CCn1c(SCC(=O)N2CC(=O)Nc3ccccc32)nc2scc(-c3cccs3)c2c1=O	TWEAK Fn14 block 52
CCOc1ccccc1NC(=O)c1cc(C(=O)c2cc(Br)ccc2O)coc1=N	TROY signal inh 59.4
O=C(O)CSCC(=O)N1CCN(c2ccnc3cc(Cl)ccc23)CC1	none (no result: PPC-1+TRAIL kill)
CC(C)[C@H](NS(=O)(=O)/C=C/c1ccccc1)C(=O)OCC(=O)NC(N)=O	none
Cc1ccc(OCCNC(=O)c2cccc(S(=O)(=O)N3CCN(C)CC3)c2)cc1	none (no result: Platelet DG rel, HSP90 refold inh, PPC-1+TRAIL kill)
CCOc1ccc(N=Nc2ccc(O)c3ncccc23)cc1	none (no result: PPC-1+TRAIL kill)
Cc1csc(NC(=O)c2ccc(OCC3CCCO3)cc2)n1 (stereo not given)	TWEAK Fn14 block 68.6, TRAIL sens C8 53.6
COc1cc(/C=C/c2cccc[n+]2C)ccc1OCC(=O)Nc1ccccc1C	none (no result: PPC-1+TRAIL kill)
Cc1cccc(C(=O)OCC(=O)N2c3ccccc3CC2C)c1C (stereo not given)	none (no result: Platelet DG rel, HSP90 refold inh, PPC-1+TRAIL kill)
CCC(=O)c1ccc(OCC(=O)N2CCN(c3ncccn3)CC2)cc1	none (no result: HSP90 refold inh, PPC-1+TRAIL kill)
CCCOc1cccc(-c2cc(C(=O)N/N=C/c3ccccn3)c3ccccc3n2)c1	TWEAK Fn14 block 94 (no result: PPC-1+TRAIL kill)
COc1ccc(-c2csc(C(NC(C)=O)c3ccccc3)n2)cc1 (stereo not given)	none (no result: Platelet DG rel, HSP90 refold inh, PPC-1+TRAIL kill)
COc1ccc(-n2ncc3c(SCC(=O)N4CCN(c5ccccc5OC)CC4)ncnc32)cc1	TWEAK Fn14 block 55
O=C(NCc1ccc(N2CCCC2=O)cc1)C1CCC(=O)N(Cc2ccccc2F)C1 (stereo not given)	none (no result: PPC-1+TRAIL kill)
O=S(=O)(c1ccc(Br)cc1)c1cnc2ccccc2n1	TWEAK Fn14 block 55
Cc1[nH]cnc1C(=O)N/N=C/c1c(Cl)cccc1Cl	Platelet DG rel 72.0, TRAIL sens C8 59.2 (no result: PPC-1+TRAIL kill)
CCN(CC(=O)Nc1c(F)cccc1F)C(=O)c1cccc(-n2cccc2)c1	none (no result: HSP90 refold inh, PPC-1+TRAIL kill)
Cc1cc(C2=NNC(=NC3CC3)SC2)c(C)n1-c1c(C)n(C)n(-c2ccccc2)c1=O	none
COc1cc(NC(=O)c2ccccc2Cl)c2ncccc2c1	none (no result: PPC-1+TRAIL kill)
COCCSc1ccccc1C(=O)N1CCc2ccccc21	none (no result: PPC-1+TRAIL kill)
CCCOc1ccc(N2C(=O)CC(NCCc3ccc(S(N)(=O)=O)cc3)C2=O)cc1 (stereo not given)	none
CCC(=O)NC(=S)Nc1ccc(N2CCN(C(=O)c3ccc(Cl)cc3)CC2)cc1	none
CC1(C)C(/C=C/C=C/C=C/C=C2\N(CCCCS(=O)(=O)O)c3ccc4ccccc4c3C2(C)C)=[N+](CCCCS(=O)(=O)[O-])c2ccc3ccccc3c21	TWEAK Fn14 block 55 (no result: Platelet DG rel, HSP90 refold inh, PPC-1+TRAIL kill)
COc1cccc(-c2nc(NC(C)C)c3ccccc3n2)c1O	TWEAK Fn14 block 68
Cc1ccc(-c2csc3nc(C)n(N)c(=O)c23)o1	none
c1ccc(CCc2nn3c(-c4ccncc4)nnc3s2)cc1	TWEAK Fn14 block 74
Cc1cc(C)c(Cn2c(=O)[nH][nH]c2=O)cc1Cn1c(=O)[nH][nH]c1=O	none (no result: Platelet DG rel, HSP90 refold inh, PPC-1+TRAIL kill)
Cc1c(NC(=O)COC(=O)/C=C/c2cccc(Br)c2)c(=O)n(-c2ccccc2)n1C	none (no result: Platelet DG rel, HSP90 refold inh, PPC-1+TRAIL kill)
CCN=c1scc(-c2cccs2)n1/N=C/c1cc(OC)ccc1O	TWEAK Fn14 block 62.5 (no result: Platelet DG rel)
C=CCn1c(SCC(=O)O)nc2sc(CC)cc2c1=O	none
Cn1cc(C(=O)Nc2ccccn2)c(=O)c2ccccc21	none (no result: PPC-1+TRAIL kill)
CS(=O)(=O)c1ccc(C(=O)OCC(=O)N2CCN(CCC3CCCCC3)CC2)cc1[N+](=O)[O-]	TWEAK Fn14 block 79, TRAIL sens C8 89 (no result: Platelet DG rel, HSP90 refold inh, PPC-1+TRAIL kill)
CCNC(=S)N/N=C/c1cn(Cc2ccc(F)cc2)c2ccccc12	none
COc1ccc(-c2nc(-c3ccc4c(c3)OCO4)[nH]c2-c2ccc(OC)cc2)cc1	TWEAK Fn14 block 56
Cc1ccc(C(=O)N2CCc3ccccc32)cc1NC(=O)c1ccco1	TWEAK Fn14 block 89
COc1ccc(-c2cc3ccc(O)cc3oc2=O)cc1OC	Platelet DG rel 71 (no result: PPC-1+TRAIL kill)
COc1ccc(N(CC(=O)Nc2ccc3c(c2)OCO3)S(=O)(=O)c2ccccc2)cc1	none
COc1cccc2c1C(=O)c1c(O)c3c(c(O)c1C2=O)CC(O)(C(C)=O)CC3OC1CC(N(C)C)C(O)C(C)O1 (stereo not given)	TWEAK Fn14 block 98, TROY signal inh 61 (no result: Platelet DG rel, HSP90 refold inh, PPC-1+TRAIL kill)
COc1ccc(C(=O)N(C)C2CCCCC2)cc1S(=O)(=O)N1CCOCC1	none (no result: Platelet DG rel, HSP90 refold inh, PPC-1+TRAIL kill)
